The values below come from PubChem BioAssay (NCI).

Compounds without any hit were thinned out: in the full panel of roughly 79,000, 15% have a hit. Unmarked numbers belong to inactive results. The source made the active and inactive calls. Rule as the data show it: active = growth inhibition above about 70%; inactive = the rest.

One experiment can be described thus: NCI Yeast Anticancer Drug Screen. Data for the bub3 strain (AID 167). The conditions noted are these: S. cerevisiae bub3 mutant strain, at 50.0 µM (retest, dose inferred, filed as 5.0), active compounds read high. The procedure, abridged:
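Whole-cell yeast assay. The mutant strain was incubated with compounds, and growth inhibition was determined by comparison with vehicle-treated cells.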
As to `COC(=O)c1ccc(Cl)c(Cl)c1`, the growth inhibition was 13%.

Regarding `Cc1cc(Br)c2ccccc2c1N`, the growth inhibition was 22%.

In the case of `C=C1N(S(=O)(=O)c2ccc(C)cc2)C(=O)OCC12CCCC2`, the growth inhibition is 43%.

For the compound `CCCCCCCCN=C(N)c1ccc(C(=O)OCC2CCCCC2)cc1`, the growth inhibition was 100% (active).

Take `Nc1ccc2ccc3cccc4ccc1c2c34`: the growth inhibition was 98% (active).

On to `C=C(Br)CN(CC(=C)Br)C(C)=O`, for which the growth inhibition was 10%.

In the case of `[Ce+3].[Cl-].[O-]/N=C(\c1ccccc1)c1ccccn1.[O-]/N=C(\c1ccccc1)c1ccccn1.[O-]/N=C(\c1ccccc1)c1ccccn1`, the growth inhibition is 95% (active).

`O=CCCCc1cc2c(cc1Br)CCC2`: the growth inhibition was 92% (active).

With `C1=C(CC2=C[P+](c3ccccc3)(c3ccccc3)C=C(c3ccccc3)O2)OC(c2ccccc2)=C[P+]1(c1ccccc1)c1ccccc1`, the growth inhibition was 98% (active).

As for `CC/C=C(\C)CC(C)O` (configuration not stated), the growth inhibition is -5%.

For `CCC(c1ccc(Cl)cc1)C(C#N)c1ccc(Cl)cc1` (configuration not stated), the growth inhibition was 44%.

As to `CN1/C(=C/C=C/C(I)=C/C=C/C2=[N+](C)c3ccccc3C2(C)C)C(C)(C)c2ccccc21`, the growth inhibition was 89% (active).

With `Nc1ccc(N)c2c1C(=O)c1ccccc1C2=O`, the growth inhibition is 24%.

Regarding `CN1C=COC1N=C1CCCCC1` (configuration not stated), the growth inhibition was 10%.

As for `Clc1ccc(Cc2nc3ccccc3s2)c(Cl)c1`, the growth inhibition was 98% (active).

Consider `O=CC1(c2ccc(Cl)cc2)NC(=O)NC1=O` (configuration not stated), for which the growth inhibition is -1%.

As to `O=C(CSc1nnc(-c2ccc(N=Cc3ccc(Cl)cc3)cc2)o1)Nc1ccc(Cl)cc1Cl`, the growth inhibition was 100% (active).

For the compound `O=C(Oc1ccccc1)C1CCCCC1C(=O)Oc1ccccc1` (configuration not stated), the growth inhibition is -5%.

For the compound `O=C(O)Cc1ccc2c(c1O)C(=O)c1ccccc1C2=O`, the growth inhibition is 50%.

For `O=[N+]([O-])c1cccc(F)c1O`, the growth inhibition is 73% (active).

Regarding `CCc1nc2c(O)ccc(O)c2nc1C`, the growth inhibition was 17%.

On to `COC(=O)N/N=C(/CC1(O)C(=O)Nc2ccccc21)c1ccc(Cl)cc1Cl` (configuration not stated), for which the growth inhibition was 97% (active).

The same experiment, now with this note: S. cerevisiae bub3 mutant strain, at 50.0 µM, active compounds read high.
With `CCCCCCCCCC1OCC(C)O1` (configuration not stated), the growth inhibition was 7.7%.

Consider `O=[N+]([O-])c1ccc2c(c1)/C(=C/c1ccc(O)cc1)c1ccccc1-2`, for which the growth inhibition is 88.6% (active).

Regarding `COc1cc2c(cc1OC(C)=O)C(=O)C(Br)(Br)CCC2`, the growth inhibition is 99% (active).

Consider `COC(=O)c1cc2c(oc1=O)-c1ccccc1N(C=O)C2`, for which the growth inhibition was -35.1%.

As for `CC(=O)Nc1ccc(S(=O)(=O)/N=C2\C=CC(=O)c3ccccc32)cc1`, the growth inhibition was 71.7% (active).

Consider `C/C(=N/NC(=S)N(C)C)c1ccccc1O`, for which the growth inhibition was 36.8%.

In the case of `CC(CN(C)C)C(=O)/C=C/c1c(Cl)cccc1Cl` (configuration not stated), the growth inhibition is 74.9% (active).

Consider `N#CC(O)C(Br)(Br)Br` (configuration not stated), for which the growth inhibition was 84.7% (active).

Regarding `C=Cc1cc(N=Nc2ccc([N+](=O)[O-])cc2)ccc1N(C)C`, the growth inhibition was 2.55%.

For the compound `Cc1cccnc1NC(=S)Nc1ccccc1Cl`, the growth inhibition was 91.8% (active).

With `O=C1C=CC(=O)c2c(O)c(N3CCC[C@@H]3CO)c(Cl)c(O)c21`, the growth inhibition is 72.2% (active).

Take `Cc1cc(C(=O)O)c(C)c2c1sc1ccccc12`: the growth inhibition was 51.1%.

As for `COc1cccc2c1OC(c1ccc(Cl)cc1)C([N+](=O)[O-])=C2` (configuration not stated), the growth inhibition was 85.5% (active).

Consider `CC1=C(C(=O)Nc2cccc(Cl)c2)C(c2ccccc2F)C(C(=O)Nc2cccc(Cl)c2)=C(C)N1`, for which the growth inhibition was 86.8% (active).

As for `Cc1ccc(C2C(O)=C(c3ccccc3)Sc3ccc(C)cc32)cc1` (configuration not stated), the growth inhibition is 13.4%.

Take `CC(=O)Oc1ccc(C)c(C(C)C(Cl)(Cl)Cl)c1` (configuration not stated): the growth inhibition was 60%.

Turning to `CCCC(=O)Oc1ccc(-c2ccc(Br)cc2)cc1`, the growth inhibition was 89.8% (active).

For the compound `CCCCC#CCOC(=O)c1cc([N+](=O)[O-])cc([N+](=O)[O-])c1`, the growth inhibition is 99.3% (active).

`COC(=O)c1ccc(Cl)c(Cl)c1`: the growth inhibition is 22%.

As to `Cc1cc(Br)c2ccccc2c1N`, the growth inhibition was 75% (active).

`C=C1N(S(=O)(=O)c2ccc(C)cc2)C(=O)OCC12CCCC2`: the growth inhibition was 54.2%.

For the compound `CCCCCCCCN=C(N)c1ccc(C(=O)OCC2CCCCC2)cc1`, the growth inhibition was 99.6% (active).

Turning to `Nc1ccc2ccc3cccc4ccc1c2c34`, the growth inhibition was 23.8%.

As for `C=C(Br)CN(CC(=C)Br)C(C)=O`, the growth inhibition was -1.4%.

Take `[Ce+3].[Cl-].[O-]/N=C(\c1ccccc1)c1ccccn1.[O-]/N=C(\c1ccccc1)c1ccccn1.[O-]/N=C(\c1ccccc1)c1ccccn1`: the growth inhibition was 88.3% (active).

`O=CCCCc1cc2c(cc1Br)CCC2`: the growth inhibition was 77.5% (active).

Consider `C1=C(CC2=C[P+](c3ccccc3)(c3ccccc3)C=C(c3ccccc3)O2)OC(c2ccccc2)=C[P+]1(c1ccccc1)c1ccccc1`, for which the growth inhibition was 90.5% (active).

As for `CC/C=C(\C)CC(C)O` (configuration not stated), the growth inhibition is 57%.

In the case of `CCC(c1ccc(Cl)cc1)C(C#N)c1ccc(Cl)cc1` (configuration not stated), the growth inhibition is 41.8%.

Consider `CN1/C(=C/C=C/C(I)=C/C=C/C2=[N+](C)c3ccccc3C2(C)C)C(C)(C)c2ccccc21`, for which the growth inhibition is 76.3% (active).

Consider `Nc1ccc(N)c2c1C(=O)c1ccccc1C2=O`, for which the growth inhibition was 31.3%.

Turning to `CN1C=COC1N=C1CCCCC1` (configuration not stated), the growth inhibition is -13%.

For `Clc1ccc(Cc2nc3ccccc3s2)c(Cl)c1`, the growth inhibition is 92.5% (active).

With `O=CC1(c2ccc(Cl)cc2)NC(=O)NC1=O` (configuration not stated), the growth inhibition is -10.3%.

`O=C(CSc1nnc(-c2ccc(N=Cc3ccc(Cl)cc3)cc2)o1)Nc1ccc(Cl)cc1Cl`: the growth inhibition was 98.5% (active).

For `O=C(Oc1ccccc1)C1CCCCC1C(=O)Oc1ccccc1` (configuration not stated), the growth inhibition was -4.5%.

Regarding `O=C(O)Cc1ccc2c(c1O)C(=O)c1ccccc1C2=O`, the growth inhibition was 65.9%.

In the case of `O=[N+]([O-])c1cccc(F)c1O`, the growth inhibition was 11.3%.

For the compound `CCc1nc2c(O)ccc(O)c2nc1C`, the growth inhibition was 84.2% (active).

On to `COC(=O)N/N=C(/CC1(O)C(=O)Nc2ccccc21)c1ccc(Cl)cc1Cl` (configuration not stated), for which the growth inhibition is 96.8% (active).
